Screening results as filed in PubChem.
Hits are enriched below; roughly 0.9% of the tested compounds scored in any of these assays.
TRb-SRC2 inh = qHTS for Inhibitors of the Interaction of Thyroid Hormone Receptor and Steroid Receptor Coregulator 2. Potency, µM (top dose mostly 106 µM), without a hit: at the top dose activity change, negative = inhibition, usual class: inhibitors. AID 1469, 2008. Thyroid hormone receptor beta (Homo sapiens), P10828. hit rate 0.065% among 280,000. TRbeta-SRC2 peptide binding, fluorescence polarization; receptor liganded with 1 µM T3;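 also: plate controls were bound peptide for no effect and peptide without receptor for full effect; nearly all actives have a fitted effect of over 50% in size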
Target sequence (P10828 whole entry, looked up): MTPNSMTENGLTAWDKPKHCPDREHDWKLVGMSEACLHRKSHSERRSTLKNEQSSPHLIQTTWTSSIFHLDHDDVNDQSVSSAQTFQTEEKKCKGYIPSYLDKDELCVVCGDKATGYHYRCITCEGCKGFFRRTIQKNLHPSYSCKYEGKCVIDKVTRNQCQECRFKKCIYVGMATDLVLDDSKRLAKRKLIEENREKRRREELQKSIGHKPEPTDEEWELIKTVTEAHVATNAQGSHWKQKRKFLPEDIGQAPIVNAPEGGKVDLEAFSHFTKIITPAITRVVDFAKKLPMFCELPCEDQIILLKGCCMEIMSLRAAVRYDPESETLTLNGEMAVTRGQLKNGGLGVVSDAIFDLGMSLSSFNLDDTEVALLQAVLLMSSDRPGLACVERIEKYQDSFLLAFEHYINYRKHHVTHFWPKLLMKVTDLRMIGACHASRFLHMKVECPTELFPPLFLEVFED
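Assay buffer: 20 mM Tris-HCl, 100 mM NaCl, 10% glycerol, 1 mM EDTA, 0.01% NP-40, 1 mM DTT, 1 uM T3, 5% DMSO; TRb LBD 0.6 uM, Texas Red SRC2 20 nM; FP after 5 hr.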
TR SRC2 fluor cs = Total Fluorescence Counterscreen for Inhibitors of the Interaction of Thyroid Hormone Receptor and Steroid Receptor Coregulator 2; TRb/SRC2 Texas Red total fluorescence interference; Potency, µM (highest dose often 106 µM), for the others: top-dose fluorescence change, negative = quenching; hit rate 0.29% among 280,000; AID 1479, 2009; active = well fitted curve in either direction with a large enough effect; inconclusive = small, poorly fitted or top-dose-only effect
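Flags fluorescent or light-absorbing compounds by total fluorescence, S + 2P, at 555 nm excitation and 632 nm emission. Mixture: 20 nM Texas Red SRC2 peptide, 0.6 uM human TRb LBD, 1 uM T3, 5% DMSO; compound exposure 5 h at ambient temperature.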
RECQ1 inh = qHTS Assay for Inhibitors of RecQ-Like Dna Helicase 1 (RECQ1) | ATP-dependent DNA helicase Q1 (Homo sapiens), P46063 | RECQ1 DNA unwinding, red fluorescence kinetic read | Potency, µM (highest dose often 57.3 µM), without a hit: top-dose activity, negative = inhibition, most hits filed as inhibitors | hit rate 0.54% among 240,000;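 also: plate controls were vehicle for no effect and no enzyme for full effect; nearly all actives have a fitted effect of over 30% in size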
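RECQ1T1 50 nM; forked duplex (20 bp + 30-nt ss tails) 200 nM, ATP 2 mM final; pH 8.0, 2 mM MgCl2, 2.5 ug/ml poly(dI-dC); 15 min compound preincubation; discontinuous kinetic read over 2 h at RT.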
RGS12 GoLoco inh = qHTS Assay for Inhibitors of RGS12 GoLoco Motif Activity (Red Fluorophore) | Guanine nucleotide-binding protein G(i) subunit alpha-1 (Homo sapiens), P63096 | Gai1:RGS12 GoLoco peptide FP, rhodamine, 10 min | Potency, µM (doses to about 61.6 µM), for inactives: at the highest dose activity, negative = inhibition, most hits filed as inhibitors | hit rate 0.44% among 230,000 | AID 880, 2007; active = well fitted inhibition curve with a large enough effect, not every such curve was filed as active; inactive = no such curve, though single readings can be large or run the other way; also: nearly all actives have a fitted effect of over 30% in size
BLM helicase inh = qHTS Assay for Inhibitors of Bloom's syndrome helicase (BLM). Potency, µM (top dose mostly 56.1 µM), for inactives: top-dose activity change, negative = inhibition, actives largely listed as inhibitors. RecQ-like DNA helicase BLM (Homo sapiens), P54132. recombinant BLM DNA unwinding, fluorescence dequenching. hit rate 0.2% among 350,000;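 also: plate controls were vehicle for no effect and no enzyme for full effect; nearly all actives have a fitted effect of over 35% in size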
APE1 inh = qHTS Assay for Inhibitors of the Human Apurinic/apyrimidinic Endonuclease 1 (APE1) | hit rate 0.35% among 350,000 | Potency, µM (top dose mostly 65.8 µM), inactives show at the top dose activity change, negative = inhibition, most hits filed as inhibitors | recombinant APE1, TAMRA/BHQ-2 abasic DNA cleavage fluorescence | DNA repair nuclease/redox regulator APEX1 (Homo sapiens), P27695;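 also: plate controls were vehicle for no effect and reference inhibitor for full effect; nearly all actives have a fitted effect of over 55% in size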
Target sequence (P27695 whole entry, looked up): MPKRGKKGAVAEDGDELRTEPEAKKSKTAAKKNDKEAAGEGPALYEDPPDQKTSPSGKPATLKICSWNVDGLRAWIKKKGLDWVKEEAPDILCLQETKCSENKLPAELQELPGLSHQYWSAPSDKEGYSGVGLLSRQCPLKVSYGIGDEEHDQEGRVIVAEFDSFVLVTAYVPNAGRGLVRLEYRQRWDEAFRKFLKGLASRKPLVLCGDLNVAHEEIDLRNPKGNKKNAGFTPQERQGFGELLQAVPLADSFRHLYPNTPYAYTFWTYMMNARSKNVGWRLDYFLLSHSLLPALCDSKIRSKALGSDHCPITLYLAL
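Step 1: APE1 (0.75 nM) with compound, 15 min RT. Step 2: add 50 nM fluorophore/quencher THF duplex. Step 3: three fluorescence reads 60 s apart (525/598 nm); read 3 minus read 1 = reaction progress.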
An asterisk follows results filed as active; i = inactive; u = inconclusive; x = no result shown; ! = not confirmed by another sample; [ ] = remark or other dose. Unless noted, calls follow the shape of the dose curve; as a rule, active = well fitted curve in the direction sought with a large enough effect; inconclusive = small, poorly fitted or top-dose-only effect, or another doubt; inactive = no such curve, though single readings can be large; an effect the other way counts as inactive or inconclusive. Unless noted, % is scaled to controls: 0 for no effect and ±100 for the full control effect; potency is read from the fitted curve at half-maximal effect.

SMILES | TRb-SRC2 inh | TR SRC2 fluor cs | RECQ1 inh | RGS12 GoLoco inh | BLM helicase inh | APE1 inh
CCCN(CCC)C1=N/C(=C\c2ccco2)C(=O)N1c1ccccc1 | -14% | 6% | 28µM* | 60% | -11% | -3%
CCCCCCCOC(=O)c1ccccc1C(=O)OCCCCCCC | 2%[201 µM] | -6%[201 µM] | x | x | x | x
COc1ccc(C(=O)OCCN2CCCCC2)cc1 | 5% | -3% | -12% | 3% | 2% | -4%
COc1cccc([C@@H]2Oc3ccc(Br)cc3C[C@H]2OC(=O)NCCc2ccc(OC)c(OC)c2)c1 | 6% | -2% | i | -2% | 5% | 0%
CC(C)(C)[C@H]1COC(=O)[C@H](NC(=O)OCC2c3ccccc3-c3ccccc32)C/C=C\C[C@@H](CC(=O)N[C@@H](CO)Cc2ccccc2)C(=O)N1 | x | x | x | x | x | 24µM*
O=C(COC(=O)c1cc([N+](=O)[O-])ccc1NCCO)c1ccccc1 | -7% | 100µM*[quencher] | -7% | -2% | 3% | -18%
COc1cc(OC)c(NC(=O)c2sc3nc4n(c(=O)c3c2C)CCCC4)cc1Cl | 1% | -4% | x | x | -2% | x
C=CC1=C2C=C(C3CC3)N(CCCCO)C=C2C(=O)C(C)(OC(=O)c2ccco2)C1=O (stereo unspecified) | -1%[11.2 µM] | 0%[11.2 µM] | 1%[11.5 µM] | -13%[14.2 µM] | -22%[12.4 µM] | 0%[12.4 µM]
CCN(CC)S(=O)(=O)c1nnc(NC(=O)COc2cccc(C)c2)s1 | -10% | 3.2µM*[quencher] | x | x | 3% | x
O=C(Cn1c(SCc2ccccc2F)nc2ccncc21)Nc1ccccc1C(F)(F)F | 4% | -1% | x | x | -4% | x
CC(C)(CS(=O)(=O)[O-])NC(=O)CC[N+](C)(C)CCO | -3% | 1% | 1.4µM* | 2% | 14µM* | 6.3µM*
CCOC(=O)c1ccc(NC(=O)CSc2c(C(C)C)cnc3c2c(=O)n(C)c(=O)n3C)cc1 | -1% | 0% | x | x | 0% | x
CCN(CC)CCCNC(=O)CN1C(=O)CCn2nc(-c3cn(C)c4ccccc34)cc21 | 0% | -7% | x | x | -10% | x
COC(=O)c1c(Cl)c2n3ccccc3c(C)c(-c3ccccc3)c-2c1C(=O)OC | -9% | 9% | -5% | 14µM* | -8% | 1%
CCOC(=O)C1=C(CN2CCN(c3ccc(OC)cc3)CC2)NC(=O)NC1c1ccc(Cl)cc1 (stereo unspecified) | -3% | -1% | x | x | -9% | x
C/C(=N\Nc1nc2ccccc2[nH]1)c1ccc(Cl)s1 | -4% | -5% | 32µM* | -2% | -12% | -6%
Cc1ccccc1OCC(=O)Nc1ccc2nc(SCC(=O)N(C)c3ccccc3)sc2c1 | 1% | -22% | x | x | -6% | x
COC(=O)c1c(-c2cccs2)csc1NC(=O)c1cccc(Cl)c1 | u | 1122µM*[quencher] | x | x | -6% | x
CC1CCc2noc(NC(=O)c3ccccc3[N+](=O)[O-])c2C1 (stereo unspecified) | -10% | 22387µM*[quencher] | x | x | -1% | x
CC(C)=CCC[C@@H](C)[C@H]1CC[C@@]2(C)C3=C(CC[C@]12C)[C@@]1(C)CC[C@H](O)C(C)(C)[C@@H]1CC3 | -3%[201 µM] | 2%[201 µM] | x | x | x | x
CCN(CCCc1ccccc1)CCCc1ccccc1 | 0% | -1% | -12% | 28µM*! | -2% | -7%
CN1C(=O)S/C(=C/c2ccc(OCc3cccc(C(=O)O)c3)cc2)C1=O | x | x | x | x | 2% | -38%
C=CCOc1nc(OCC=C)nc(OCC=C)n1 | 4%[201 µM] | -1%[201 µM] | x | x | x | x
c1cncc(CNc2cc(-c3ccoc3)ncn2)c1 | x | x | -3% | 13µM* | -11% | 19%
Cn1cc(-c2cc3n(n2)CCC(=O)N3CC(=O)NCc2ccccc2)c2ccccc21 | -4% | -17% | x | x | 0% | x
SMILES | TRb-SRC2 inh | TR SRC2 fluor cs | RECQ1 inh | RGS12 GoLoco inh | BLM helicase inh | APE1 inh
Cc1ccc(/C=C2\C(=O)Nc3ccccc32)o1 | -13%[53 µM] | 0.11µM*[quencher] | -12% | -18% | -10% | 3%
Cc1ccc2occ(CC(=O)N(Cc3ccc(Cl)cc3)Cc3ccco3)c2c1 | u | 0.35µM*[quencher] | x | x | -3% | x
NC(N)=Nc1nc2ccc([N+](=O)[O-])cc2[nH]1 | 2% | -3% | i | 0.35µM*! | 2% | 1%
C=C(C)C(=O)/C=C/CCC/C=C/C(=O)OCC | 7% | -1% | i | -6% | 2% | -2%
OC[C@@H]1[C@@H](c2ccccc2)C(c2cccc(Cl)c2)=NN1c1ccccc1 | -2% | -6% | 32µM* | 14%[88.7 µM] | -11%[75.6 µM] | -13%
O=C(CN1C(=O)C2(SCC(=O)N2c2ccc(F)c(F)c2)c2ccccc21)Nc1cccc(Cl)c1 (stereo unspecified) | 0% | -1% | x | x | -9% | x
N[C@](CC1c2ccccc2Oc2ccccc21)(C(=O)O)[C@H]1C[C@@H]1C(=O)O | 9% | -1% | -6% | 9% | x | 8%
CCCC(=O)c1cc(O)c(O)cc1O | 6% | -14% | 1.1µM* | -17% | x | 0.89µM*
C(=N\NC1=Nc2cccc3cccc1c23)/c1ccccc1 | 4% | 23% | -16% | 105% | -3% | -3%
CC1=CC(=O)c2ccccc2C1=O | 1% | 0% | -12% | 5% | 18µM*! | -3%
CCOc1ccc(NC(=O)c2ccc(NC(=O)c3ccc(NC(N)=O)cc3)cc2)cc1 | x | x | x | x | x | 13µM*
O=C(NCCc1ccccc1)c1ccc2nc(-c3ccco3)c(-c3ccco3)nc2c1 | 9% | 28µM*[quencher] | u | -5% | 7.1µM* | u
N#Cc1cccc(NC(=O)Cn2c3[n+](c4ccc(C(F)(F)F)cc42)CCCCC3)c1 | -1% | -1% | 5% | 14µM* | -11% | 4%
CCOc1ccc(S(=O)(=O)Nc2cccc(-c3ccc(N4CCCC4)nn3)c2)cc1 | -7% | 20µM*[quencher] | x | x | -7% | x
NC1=CC(=O)c2cccc3cccc1c23 | 0% | -2% | -1% | 32µM* | -7% | -11%
Fc1cccc2sc(Nc3nc4cc5c(cc4s3)OCO5)nc12 | -2% | -3% | -6% | -2% | 2% | 27%
CC(C)(C)n1ncc2c(=O)n(Cc3c(F)cc(Cl)cc3F)cnc21 | x | x | x | x | x | 0%
